These results are taken from PubChem BioAssay (EPA / NIEHS).

Molecules are shown by their SMILES. Records with an inconclusive call do not appear. Calls of active or inactive are those of the source. How the source made its calls, unless noted: active means hit-call score of the fitted dose curve at least 0.9, where 1 is the maximum; inactive means score below 0.9.

The target of assay [1] is Paired box protein Pax-6 (Homo sapiens) (UniProt P26367). The assay is described as follows: ATG_Pax6_CIS: Attagene CIS-FACTORIAL HepG2 Assay for human Paired Box 6 (PAX6) (AID 2282956). The following applies: HepG2 CIS-FACTORIAL PAX6 reporter transcription, RNA readout; actives raise or lower the signal. The method in brief:
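Transient MRTU transfection of HepG2 → compound exposure 24 h → TriZol RNA, oligo(dT) RT → PCR, 6-FAM primer extension, HpaI cut → capillary electrophoresis; activity fitted both directions against DMSO.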

Assay [2] is described as follows: ATG_PXRE_CIS: Attagene CIS-FACTORIAL HepG2 Assay for human Pregnane X Receptor Element (PXRE) (AID 2282957). The settings on record: HepG2 Attagene CIS-FACTORIAL PXRE reporter, mRNA; actives raise or lower the signal. The procedure, abridged:
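Transfect HepG2 with MRTUs (cis promoter elements); dose chemical, incubate 24 h; isolate RNA, RT with oligo(dT), PCR, 6-FAM label, HpaI cut, CE. Gain/loss fit vs DMSO.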

A short description of assay [3]: ATG_RORE_CIS: Attagene CIS-FACTORIAL HepG2 Assay for human RAR-related Orphan Receptor Element (RORE) (AID 2282959). The following applies: HepG2 Attagene cis-factorial RORE reporter, mRNA; actives raise or lower the signal. The procedure, abridged: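 Transfect HepG2 with MRTUs; treat 24 h; extract RNA; RT with oligo(dT); PCR with reporter-specific primers; 6-FAM primer extension; HpaI digest 2 h at 37 C; capillary electrophoresis. Fit vs DMSO, bidirectional.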

Assay [4] is described as follows: ATG_Sox_CIS: Attagene CIS-FACTORIAL HepG2 Assay for human SRY-box transcription factor (SOX) (AID 2282960). The following applies: HepG2 Attagene cis-factorial SOX reporter, mRNA; actives raise or lower the signal. The procedure, abridged:
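Fluorescence-labelled cDNA fragments from reporter transcripts, sized by CE, give the signal. Cells: HepG2, transiently transfected with cis-regulated reporter units. Exposure 24 h; DMSO negative control; bidirectional curve fitting.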

For assay [5], the target named is Transcription factor Sp1 (Homo sapiens) (UniProt P08047). Briefly: ATG_Sp1_CIS: Attagene CIS-FACTORIAL HepG2 Assay for human Specificity Protein 1 (Sp1) (AID 2282961). The following applies: HepG2 Sp1 cis-reporter transcription, actives raise or lower the signal. The procedure, abridged:
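Chemicals are dosed onto HepG2 cells transfected with multiple cis-promoter reporter constructs, and after 24 h reporter RNA is reverse-transcribed, PCR-amplified and resolved by capillary electrophoresis for fluorescence quantitation; activity is scored up or down against DMSO.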

A short description of assay [6]: ATG_SREBP_CIS: Attagene CIS-FACTORIAL HepG2 Assay for human Sterol Regulatory Element Binding (SREBP) (AID 2282962). The settings on record: HepG2 Attagene cis-factorial SREBP reporter, mRNA; actives raise or lower the signal. The method in brief: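 Transfected HepG2 (cis-regulated reporter library, endogenous TFs) → compound 24 h → total RNA → oligo(dT) RT → reporter-specific PCR → FAM primer extension, HpaI cut → CE fluorescence. Fit bidirectional vs DMSO.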

The nature of assay [7]: ATG_TA_CIS: Attagene CIS-FACTORIAL HepG2 Assay for human TA Basal Promoter (AID 2282964). The settings on record: HepG2 Attagene CIS-factorial TA basal promoter reporter; actives raise or lower the signal. The procedure, abridged: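 Read-out: fluorescent reporter-transcript fragments resolved by capillary electrophoresis after RT-PCR and HpaI digestion. Source: HepG2 cells carrying transiently transfected multi-reporter cis constructs, treated 24 h. Endpoint fitted bidirectionally relative to DMSO.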

Assay [8] is described as follows: ATG_TCF_b_cat_CIS: Attagene CIS-FACTORIAL HepG2 Assay for human T-Cell-Factor with beta-catenin (TCF/b-cat) (AID 2282965). The settings on record: HepG2 TCF/beta-catenin cis-reporter transcription, actives raise or lower the signal. The procedure, abridged:
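HepG2, transient MRTU transfection, cis-element-driven reporters (endogenous TFs). 24 h compound exposure. Readout: reporter mRNA by RT-PCR + 6-FAM primer extension, HpaI digest, capillary electrophoresis. Gain/loss fit vs DMSO baseline.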

A short description of assay [9]: ATG_TAL_CIS: Attagene CIS-FACTORIAL HepG2 Assay for human TAL Basal Promoter (AID 2282966).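 Further: background control endpoint measuring basal TAL promoter reporter mRNA not a specific factor.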 The settings on record: HepG2 Attagene cis-factorial TAL promoter reporter; actives raise or lower the signal. The procedure, abridged: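 Fluorescence of labelled reporter cDNA fragments, resolved by capillary electrophoresis, gave the readout. Human HepG2 liver cells carried transiently transfected cis-element reporter units and were treated for 24 hours; activity was fitted bidirectionally against DMSO.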

Assay [10] in a line: ATG_TGFb_CIS: Attagene CIS-FACTORIAL HepG2 Assay for human Transforming Growth Factor (TGF) (AID 2282967). The following applies: HepG2 Attagene CIS TGFb reporter, mRNA transcription; actives raise or lower the signal. The method in brief: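 Transient MRTU transfection of HepG2 (FuGene 6). Dose 24 h. TriZol RNA, oligo(dT) RT, PCR, 6-FAM primer extension, HpaI cut, CE. Bidirectional fit, DMSO = baseline.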

The nature of assay [11]: ATG_VDRE_CIS: Attagene CIS-FACTORIAL HepG2 Assay for human Vitamin D Receptor Element (VDRE) (AID 2282968). The settings on record: HepG2 VDRE cis-reporter transcription, actives raise or lower the signal. The procedure, abridged: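 Cell-based multiplexed reporter format in human liver HepG2 cells, 24 h post-dose. Fluorescence from capillary electrophoresis of reporter cDNA gives the signal, with DMSO as negative control and baseline.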

Assay [12] concerns the target X-box-binding protein 1 (Homo sapiens) (UniProt P17861). Briefly: ATG_Xbp1_CIS: Attagene CIS-FACTORIAL HepG2 Assay for human X-box Binding Protein 1 (XBP1) (AID 2282972). The settings on record: HepG2 XBP1 cis-element reporter, Attagene multiplex; actives raise or lower the signal. The procedure, abridged:
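HepG2, transient MRTU transfection (cis-promoter driven), 24 h compound exposure. Total RNA → oligo(dT) RT → PCR → 6-FAM labeling → HpaI cut → CE. Bidirectional fit vs DMSO.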

A short description of assay [13]: ATG_M_19_TRANS: Attagene TRANS-FACTORIAL HepG2 Assay for M19 Transcription Factor (Internal Marker) (AID 2282974; active means hit-call score of the fitted dose curve at least 0.9, where 1 is the maximum). The settings on record: HepG2 Attagene TRANS-FACTORIAL M19 internal marker reporter. The procedure, abridged: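 Multiplexed TRANS format: HepG2 liver cells bearing transient GAL4-UAS reporter units, chemical treatment 24 h, reporter transcripts quantified by RT-PCR plus capillary electrophoresis. DMSO defines baseline.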

The nature of assay [14]: ATG_GAL4_TRANS: Attagene TRANS-FACTORIAL HepG2 Assay for GAL4 (Internal Marker) (AID 2282976; active means hit-call score of the fitted dose curve at least 0.9, where 1 is the maximum). The settings on record: HepG2 Attagene TRANS GAL4 internal marker reporter. The method in brief:
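First, HepG2 cells were transfected with reporter units under GAL4-UAS control. Next, they were treated with chemical for 24 h. Finally, RNA was reverse-transcribed, PCR-amplified, FAM-labelled and resolved by capillary electrophoresis, with induction scored against DMSO.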

The target in assay [15] is Signal transducer and activator of transcription 3 (Homo sapiens) (UniProt P40763). The assay is described as follows: ATG_STAT3_CIS: Attagene CIS-FACTORIAL HepG2 Assay for human Signal Transducer and Activator of Transcription 3 (STAT3) (AID 2282963). The following applies: HepG2, Attagene cis-factorial STAT3 reporter transcription; actives raise or lower the signal. The procedure, abridged:
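Values derive from bidirectional fits relative to DMSO of reporter mRNA levels, measured by RT-PCR with capillary electrophoresis, in HepG2 cells carrying transiently transfected cis-regulated reporter units and exposed 24 h.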

The target of assay [16] is Estrogen receptor (Homo sapiens) (UniProt P03372). Briefly: ATG_ERa_TRANS: Attagene TRANS-FACTORIAL HepG2 Assay for human Estrogen Receptor alpha (ERa) (AID 2282970; active means hit-call score of the fitted dose curve at least 0.9, where 1 is the maximum). The following applies: HepG2 Attagene TRANS ERa GAL4 reporter, mRNA. The method in brief: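 Human liver HepG2, transient transfection of multiple GAL4-UAS reporter units; TRANS format (exogenous NR-Gal4 chimera). 24 h dosing. Readout: reporter mRNA, RT-PCR, 6-FAM primer extension, HpaI digest, capillary electrophoresis. Positive direction vs DMSO.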

Assay [17] has as its target Nuclear receptor subfamily 1 group I member 3 (Homo sapiens) (UniProt Q14994). Briefly: ATG_CAR_TRANS: Attagene TRANS-FACTORIAL HepG2 Assay for human Constitutive Androstane Receptor (CAR) (AID 2282969; active means hit-call score of the fitted dose curve at least 0.9, where 1 is the maximum;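 further: activators raise reporter mRNA above DMSO so AC50 marks induction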). The following applies: HepG2 Attagene TRANS-FACTORIAL CAR reporter. The procedure, abridged: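 HepG2 cells transiently transfected with GAL4-UAS reporter units; TRANS format reads activity of exogenous chimeric NR-Gal4 protein. After 24 h dosing, reporter mRNA quantified by RT-PCR, 6-FAM labelling and capillary electrophoresis; gain of signal fitted against DMSO.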

The target of assay [18] is Estrogen-related receptor gamma (Homo sapiens) (UniProt P62508). Briefly: ATG_ERRg_TRANS: Attagene TRANS-FACTORIAL HepG2 Assay for human Estrogen-Related Receptor gamma (ERRg) (AID 2282977; active means hit-call score of the fitted dose curve at least 0.9, where 1 is the maximum;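 further: hits increase reporter signal over DMSO so potencies reflect activators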). The following applies: HepG2 Attagene TRANS reporter, ERRg transactivation. The method in brief: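 HepG2 cells transiently transfected with multiplexed GAL4-UAS reporter units and chimeric NR-Gal4 constructs were exposed to test chemicals for 24 h. Reporter mRNA was measured by RT-PCR, 6-FAM primer extension, HpaI digestion and capillary electrophoresis; gain-of-signal versus DMSO.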

In assay [19] the target is Steroid hormone receptor ERR1 (Homo sapiens) (UniProt P11474). The assay is described as follows: ATG_ERRa_TRANS: Attagene TRANS-FACTORIAL HepG2 Assay for human Estrogen-Related Receptor alpha (ERRa) (AID 2282971; active means hit-call score of the fitted dose curve at least 0.9, where 1 is the maximum). The following applies: HepG2 Attagene TRANS reporter, ERRa transactivation. The procedure, abridged:
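Reporter transcript induction was quantified by RT-PCR and capillary electrophoresis of FAM-labelled, HpaI-cut products after 24 h treatment of HepG2 cells carrying transiently transfected GAL4-UAS reporter units and an exogenous ERRa-Gal4 fusion; activity scored as increase over DMSO.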

Sequence of Signal transducer and activator of transcription 3 (Homo sapiens) (P40763 whole entry, looked up): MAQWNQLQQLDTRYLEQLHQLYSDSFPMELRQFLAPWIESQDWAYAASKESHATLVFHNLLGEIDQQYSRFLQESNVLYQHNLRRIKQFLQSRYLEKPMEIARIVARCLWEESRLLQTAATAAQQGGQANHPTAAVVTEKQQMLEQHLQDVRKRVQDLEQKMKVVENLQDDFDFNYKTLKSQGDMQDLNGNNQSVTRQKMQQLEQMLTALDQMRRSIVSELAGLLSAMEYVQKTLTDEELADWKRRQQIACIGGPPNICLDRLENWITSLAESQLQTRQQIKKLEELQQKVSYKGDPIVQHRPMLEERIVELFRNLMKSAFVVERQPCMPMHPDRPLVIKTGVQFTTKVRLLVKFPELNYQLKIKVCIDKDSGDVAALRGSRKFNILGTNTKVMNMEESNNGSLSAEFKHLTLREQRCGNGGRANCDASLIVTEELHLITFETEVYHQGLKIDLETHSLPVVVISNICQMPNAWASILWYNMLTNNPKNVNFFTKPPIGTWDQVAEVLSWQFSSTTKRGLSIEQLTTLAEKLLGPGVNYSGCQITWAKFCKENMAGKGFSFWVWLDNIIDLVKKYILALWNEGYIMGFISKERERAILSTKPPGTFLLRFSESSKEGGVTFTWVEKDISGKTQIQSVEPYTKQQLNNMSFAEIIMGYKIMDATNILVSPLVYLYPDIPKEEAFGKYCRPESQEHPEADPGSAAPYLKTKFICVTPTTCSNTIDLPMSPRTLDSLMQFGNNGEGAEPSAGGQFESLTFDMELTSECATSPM
Sequence of Paired box protein Pax-6 (Homo sapiens) (P26367 whole entry, looked up): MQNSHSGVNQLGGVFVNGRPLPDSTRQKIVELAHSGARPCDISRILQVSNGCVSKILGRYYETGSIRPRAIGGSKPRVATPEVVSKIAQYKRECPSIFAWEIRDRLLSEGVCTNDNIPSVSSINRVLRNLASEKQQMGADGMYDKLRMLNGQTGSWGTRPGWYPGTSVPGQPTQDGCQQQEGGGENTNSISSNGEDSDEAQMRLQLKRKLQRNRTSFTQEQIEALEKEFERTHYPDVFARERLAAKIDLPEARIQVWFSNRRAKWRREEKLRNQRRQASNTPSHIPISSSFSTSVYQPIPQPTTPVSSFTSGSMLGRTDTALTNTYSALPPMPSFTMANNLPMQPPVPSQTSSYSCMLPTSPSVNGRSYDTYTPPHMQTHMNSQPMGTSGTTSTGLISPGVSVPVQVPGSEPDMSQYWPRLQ
Sequence of Transcription factor Sp1 (Homo sapiens) (P08047 whole entry, looked up): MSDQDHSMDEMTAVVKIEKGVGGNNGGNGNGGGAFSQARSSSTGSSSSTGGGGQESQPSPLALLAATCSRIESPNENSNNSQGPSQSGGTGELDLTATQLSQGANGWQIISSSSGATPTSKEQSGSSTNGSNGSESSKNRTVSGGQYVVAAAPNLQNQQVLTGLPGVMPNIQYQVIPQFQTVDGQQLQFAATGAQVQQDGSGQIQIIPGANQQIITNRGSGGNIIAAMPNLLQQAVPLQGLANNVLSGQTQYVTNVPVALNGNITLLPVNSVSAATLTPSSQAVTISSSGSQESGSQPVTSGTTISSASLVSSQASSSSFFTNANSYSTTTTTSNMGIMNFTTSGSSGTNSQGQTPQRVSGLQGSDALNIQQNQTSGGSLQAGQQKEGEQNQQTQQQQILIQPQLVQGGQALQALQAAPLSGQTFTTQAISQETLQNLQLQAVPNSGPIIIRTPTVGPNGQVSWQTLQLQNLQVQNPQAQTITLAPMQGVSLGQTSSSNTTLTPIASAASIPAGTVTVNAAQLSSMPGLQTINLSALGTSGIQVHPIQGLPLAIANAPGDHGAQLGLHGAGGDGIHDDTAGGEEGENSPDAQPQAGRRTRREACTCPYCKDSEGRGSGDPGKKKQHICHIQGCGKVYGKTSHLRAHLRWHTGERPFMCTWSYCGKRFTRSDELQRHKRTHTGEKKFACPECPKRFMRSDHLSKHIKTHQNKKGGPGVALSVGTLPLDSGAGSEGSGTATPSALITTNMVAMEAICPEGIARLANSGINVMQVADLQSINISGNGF
Sequence of X-box-binding protein 1 (Homo sapiens) (P17861 whole entry, looked up): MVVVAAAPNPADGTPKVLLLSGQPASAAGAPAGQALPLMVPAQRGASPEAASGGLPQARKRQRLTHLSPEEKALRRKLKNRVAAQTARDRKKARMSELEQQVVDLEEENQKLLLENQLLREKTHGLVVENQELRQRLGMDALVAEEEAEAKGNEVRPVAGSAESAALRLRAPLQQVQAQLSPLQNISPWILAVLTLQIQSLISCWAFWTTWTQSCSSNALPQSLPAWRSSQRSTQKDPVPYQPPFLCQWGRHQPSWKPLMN
Sequence of Estrogen receptor (Homo sapiens) (P03372 whole entry, looked up, the tested form may be a part): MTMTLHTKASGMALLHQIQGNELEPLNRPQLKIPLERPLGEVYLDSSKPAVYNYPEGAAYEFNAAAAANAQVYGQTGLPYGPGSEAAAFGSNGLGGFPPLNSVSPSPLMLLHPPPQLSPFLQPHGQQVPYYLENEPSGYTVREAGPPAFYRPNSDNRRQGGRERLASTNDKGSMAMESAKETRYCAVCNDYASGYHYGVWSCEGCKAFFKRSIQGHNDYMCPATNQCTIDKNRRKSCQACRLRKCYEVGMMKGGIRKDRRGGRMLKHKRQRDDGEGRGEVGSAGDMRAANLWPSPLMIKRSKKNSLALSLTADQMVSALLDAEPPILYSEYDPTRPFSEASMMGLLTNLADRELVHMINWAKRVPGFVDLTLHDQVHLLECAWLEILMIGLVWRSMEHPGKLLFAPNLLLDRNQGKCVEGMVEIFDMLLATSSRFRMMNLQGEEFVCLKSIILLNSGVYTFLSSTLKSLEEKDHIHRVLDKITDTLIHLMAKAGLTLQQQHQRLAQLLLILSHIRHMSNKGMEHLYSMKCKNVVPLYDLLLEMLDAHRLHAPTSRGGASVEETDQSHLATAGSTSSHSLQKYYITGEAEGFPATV
Sequence of Nuclear receptor subfamily 1 group I member 3 (Homo sapiens) (Q14994 whole entry, looked up, the tested form may be a part): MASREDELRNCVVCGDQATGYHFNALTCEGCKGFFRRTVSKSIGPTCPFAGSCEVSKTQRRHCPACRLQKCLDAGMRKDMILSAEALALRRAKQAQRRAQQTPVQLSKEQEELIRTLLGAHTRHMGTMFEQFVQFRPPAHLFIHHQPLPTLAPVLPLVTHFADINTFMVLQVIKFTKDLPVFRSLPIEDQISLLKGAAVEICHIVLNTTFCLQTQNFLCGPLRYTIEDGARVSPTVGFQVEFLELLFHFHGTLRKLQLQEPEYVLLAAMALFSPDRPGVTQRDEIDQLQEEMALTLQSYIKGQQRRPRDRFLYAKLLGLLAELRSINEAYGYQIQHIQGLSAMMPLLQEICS
Sequence of Estrogen-related receptor gamma (Homo sapiens) (P62508 whole entry, looked up, the tested form may be a part): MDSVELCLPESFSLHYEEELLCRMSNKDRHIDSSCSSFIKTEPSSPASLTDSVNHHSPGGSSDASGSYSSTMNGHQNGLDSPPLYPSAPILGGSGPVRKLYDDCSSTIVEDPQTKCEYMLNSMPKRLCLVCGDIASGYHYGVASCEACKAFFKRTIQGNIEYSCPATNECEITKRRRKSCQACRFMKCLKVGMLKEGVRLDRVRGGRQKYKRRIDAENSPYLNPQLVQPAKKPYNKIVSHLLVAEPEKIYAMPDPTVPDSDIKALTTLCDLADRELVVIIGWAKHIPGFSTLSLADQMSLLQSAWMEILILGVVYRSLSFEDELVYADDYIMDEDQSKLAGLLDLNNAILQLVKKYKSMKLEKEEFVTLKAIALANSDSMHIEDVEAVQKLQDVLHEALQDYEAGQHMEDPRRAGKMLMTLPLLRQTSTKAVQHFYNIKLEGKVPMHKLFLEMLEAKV
Sequence of Steroid hormone receptor ERR1 (Homo sapiens) (P11474 whole entry, looked up, the tested form may be a part): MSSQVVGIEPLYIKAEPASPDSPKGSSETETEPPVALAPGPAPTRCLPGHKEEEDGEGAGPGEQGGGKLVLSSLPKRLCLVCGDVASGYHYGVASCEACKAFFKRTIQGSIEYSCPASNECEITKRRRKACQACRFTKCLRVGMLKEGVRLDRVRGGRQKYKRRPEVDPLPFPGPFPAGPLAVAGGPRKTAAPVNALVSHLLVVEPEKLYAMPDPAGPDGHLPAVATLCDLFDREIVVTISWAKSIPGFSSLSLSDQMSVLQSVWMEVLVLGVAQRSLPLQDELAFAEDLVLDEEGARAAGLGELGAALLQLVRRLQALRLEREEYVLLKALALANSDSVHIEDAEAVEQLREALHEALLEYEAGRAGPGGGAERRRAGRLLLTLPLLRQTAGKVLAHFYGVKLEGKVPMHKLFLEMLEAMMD

As for `CCOC(=O)[C@H](C)O`, the outcome in assay [1], in assay [3], in assay [4], in assay [5], in assay [6] and in assay [7] was inactive. In addition, the result in assay [8], in assay [9], in assay [10], in assay [11], in [12] and in assay [13] was inactive. Further, the molecule was called inactive in [14]. In addition, the AC50 (commonly the midpoint of the concentration-response curve, whichever way the signal moves) in [2] is 27.2 µM (active).

As to `COc1ccc([C@@H]2CC(=O)c3c(O)cc(O[C@@H]4O[C@H](CO[C@@H]5O[C@@H](C)[C@H](O)[C@@H](O)[C@H]5O)[C@@H](O)[C@H](O)[C@H]4O)cc3O2)cc1OC`, the molecule was classed as inactive in [1], in [2], in assay [3], in assay [4], in [6] and in assay [15]. Further, the molecule was called inactive in assay [9], in assay [11], in assay [16], in assay [12] and in [14].

`c1cc(N(CC2CO2)CC2CO2)ccc1OCC1CO1` (stereo unspecified): the AC50 in [1] is 46.4 µM (active); in [3] it was 80.6 µM (active); in assay [4], 58.5 µM (active); in assay [5] it was 56.9 µM (active); in assay [8], 12.6 µM (active); in [11], 36.8 µM (active). Also, the AC50 in assay [12] is 12.9 µM (active). In addition, the call in assay [2], in [15], in [9], in assay [10], in assay [17] and in [13] was inactive. Besides, the molecule was classed as inactive in assay [18].

On to `C=C(C)[C@H]1CC=C(C)CC1`, for which the molecule was classed as inactive in [1], in assay [4], in [5], in assay [6], in assay [15] and in assay [7]. Besides, the call in [8], in assay [9], in assay [10], in [17], in assay [16] and in assay [12] was inactive. Besides, the call in [14] was inactive. Also, the AC50 in assay [2] is 51 µM (active).

For `SCCc1cnccn1`, the result in [1], in [3], in assay [4], in assay [6], in assay [15] and in assay [7] was inactive. In addition, the call in assay [8], in assay [10], in assay [19], in assay [12] and in assay [14] was inactive. Besides, the AC50 in assay [2] was 78.1 µM (active); in assay [9], 100 µM (active).
